Measured values taken from paper PMC5540273 (PLoS ONE, 2017).
Where two headings read alike, the source gives them in different places.

Key:
[1] = system: CDC2L2; conditions: concentration: 1 μM,replicates: in singlicate; n = 1
[2] = system: T1, CDC2L5; conditions: n = 1
T1 construct: gene CDK13

[3] = system: T2, CDK11; conditions: concentration: 1 μM,replicates: in singlicate; n = 1
T2 construct: gene CDK19

[4] = system: CDK2; conditions: concentration: 1 μM,replicates: in singlicate; n = 1
[5] = system: CDK3; conditions: concentration: 1 μM,replicates: in singlicate; n = 1
[6] = system: CDK4-cyclinD1; conditions: n = 1
[7] = system: CDK4-cyclinD3; conditions: n = 1
[8] = system: CDK4; conditions: n = 1
[9] = system: CDK5; conditions: concentration: 1 μM,replicates: in singlicate; n = 1
[10] = system: CDK7; conditions: concentration: 1 μM,replicates: in singlicate; n = 1
[11] = concentration: 1 μM,replicates: in singlicate
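Also: KINOMEscan kinase panel screen.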

| SMILES | %Inh [1] | %Inh [2, 11] | %Inh [3] | %Inh [4] | %Inh [5] | %Inh [6, 11] | %Inh [7, 11] | %Inh [8, 11] | %Inh [9] | %Inh [10] | %Inh ([2]; 1 µM) | %Inh ([6]; 1 µM) | %Inh ([7]; 1 µM) | %Inh ([8]; 1 µM) |
| --- | --- | --- | --- | --- | --- | --- | --- | --- | --- | --- | --- | --- | --- | --- |
| Cn1ccc2ncnc(Oc3ccc(NC(=O)Nc4cncc(C(F)(F)F)c4)c(Cl)c3)c21 | 0% | 51% | 97.7% | 0% | 0% | 0% | 0% | 0% | 0% | 0% | – | – | – | – |
| O=C(Nc1n[nH]c2cc(-c3ccco3)ccc12)C1CC1 [SB-737447] | 7% | 19% | 0% | 49% | 7% | 0% | 6% | 5% | 11% | 38% | – | – | – | – |
| COc1cccc(OC)c1C(=O)Nc1cccc(-c2nn3ccccc3c2-c2ccnc(Nc3cccc(F)c3)n2)c1 [GSK361065] | 0% | – | 0% | 0% | 0% | – | – | – | 21% | 22% | 1% | 0% | 7% | 0% |
| CN(c1cccc(CNc2nc(Nc3ccc4c(c3)CC(=O)N4)ncc2C(F)(F)F)c1)S(C)(=O)=O | 7% | 0% | 0% | 6% | 22% | 22% | 0% | 0% | 31% | 53% | – | – | – | – |
| CC(=O)c1c(-c2ccncc2)[nH]c(-c2ccncc2)c1C [GW493036] | 4% | 0% | 13% | 31% | 53% | 0% | 38% | 0% | 0% | 96.2% | – | – | – | – |
| Cc1ccc(Nc2ccnc(Nc3ccc4c(c3)CS(=O)(=O)C4)n2)cc1O.Cl [GW579362] | 46% | 0% | 0% | 89% | 77% | 88% | 73% | 43% | 95% | 23% | – | – | – | – |
| Cc1n[nH]c2cc(Nc3ccnc(Nc4cccc(CN5CCOCC5)c4)n3)ccc12 [GW682569] | 24% | 0% | 19% | 0% | 5% | 0% | 0% | 31% | 0% | 0% | – | – | – | – |
| O=C(Nc1cccc(C(F)(F)F)c1)c1cccc(Oc2ccc3nccn3n2)c1 | 3% | 0% | 0% | 11% | 22% | 18% | 19% | 0% | 0% | 0% | – | – | – | – |
| CN1CCN(CCCNc2nccc(-c3c(-c4ccc(F)cc4)nn4cc(C(N)=O)ccc34)n2)CC1 [GW622475] | 17% | 0% | 40% | 0% | 18% | 0% | 0% | 20% | 0% | 0% | – | – | – | – |
| COc1cc2nccc(Nc3ccc(Oc4ccccc4)cc3)c2cc1OC.Cl [GI261656] | 28% | 0% | 0% | 0% | 0% | 0% | 0% | 44% | 0% | 0% | – | – | – | – |
| CC(=O)Nc1ccc(-c2cc3ncnc(SCC(=O)O)c3s2)cc1 | 17% | 0% | 26% | 12% | 4% | 16% | 31% | 0% | 14% | 40% | – | – | – | – |
| CS(=O)(=O)c1cccc(CNc2nc(Nc3ccc4c(c3)[C@@H]3C[C@@H]4CNC3=O)ncc2C(F)(F)F)c1 | 0% | 2% | 0% | 46% | 33% | 97.1% | 96.4% | 60% | 82% | 94% | – | – | – | – |
| Cc1cccc(-c2nc(Nc3ccncc3)c3sccc3n2)n1 [GW869641] | 0% | 11% | 8% | 3% | 0% | 0% | 24% | 23% | 14% | 44% | – | – | – | – |
| Cl.Cl.NC[C@H](CC1CCCCC1)NC(=O)c1ccc(-c2ccnc3[nH]ccc23)s1 [GSK1581428] | 0% | 0% | 4% | 11% | 0% | 0% | 23% | 25% | 0% | 94.6% | – | – | – | – |
| COC(=O)Nc1nc2cc(Oc3ccc(NC(=O)Nc4cc(C(F)(F)F)ccc4Cl)cc3)ccc2[nH]1.Cl [GW697465] | 12% | 6% | 66% | 37% | 10% | 20% | 0% | 50% | 0% | 89% | – | – | – | – |
| NC(=O)c1ccc(-c2cc3ncnc(SCC(=O)O)c3s2)cc1 | 0% | 0% | 0% | 0% | 0% | 1% | 0% | 0% | 18% | 58% | – | – | – | – |
| O=C(Nc1cccc(Oc2ccc3nccn3n2)c1)Nc1cccc(C(F)(F)F)c1 | 6% | 13% | 98.7% | 0% | 32% | 33% | 0% | 0% | 0% | 0% | – | – | – | – |
